Laboratory results as given in PubChem BioAssay (Tox21).
Values joined by “and” are separate entries in the source; they are usually repeats but may differ in a detail not shown here. Identical values can stand only once. Results filed as inconclusive are left out. Where a call stands in place of a potency, no number is given. A number with no mark means an inactive call. Active and inactive are the calls of the source. Unless noted, calls follow the shape of the dose curve; as a rule, active = well fitted curve in the direction sought with a large enough effect in the repeat runs; inconclusive = weak or mixed curves; inactive = no such curve, though single readings can be large; an effect the other way counts as inactive or inconclusive.

Legend:
[1] = molecular target: Retinoic acid receptor RXR-alpha (Homo sapiens) (UniProt P19793); experiment: qHTS assay to identify small molecule agonists of the RXR signaling pathway (AID 1159527; calls by dose curve; also: nearly all actives have a fitted effect of over 35% in size; also: potency is read from the fitted curve at half-maximal effect)
Retinoic acid receptor RXR-alpha (Homo sapiens), sequence (P19793 whole entry, looked up): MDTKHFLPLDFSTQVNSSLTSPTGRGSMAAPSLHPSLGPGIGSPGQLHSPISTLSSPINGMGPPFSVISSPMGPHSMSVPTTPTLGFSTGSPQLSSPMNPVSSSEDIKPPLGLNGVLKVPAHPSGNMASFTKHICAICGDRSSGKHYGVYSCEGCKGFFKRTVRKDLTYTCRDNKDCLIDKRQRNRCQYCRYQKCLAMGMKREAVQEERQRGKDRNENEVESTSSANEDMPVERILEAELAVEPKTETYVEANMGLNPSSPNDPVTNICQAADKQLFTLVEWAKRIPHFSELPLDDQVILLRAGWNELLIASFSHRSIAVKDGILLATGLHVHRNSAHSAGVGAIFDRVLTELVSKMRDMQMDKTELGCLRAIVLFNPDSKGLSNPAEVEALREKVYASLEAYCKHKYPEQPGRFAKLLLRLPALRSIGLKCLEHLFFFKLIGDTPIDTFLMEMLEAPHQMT
How it was run: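 GeneBLAzer RXR-alpha-UAS-bla HEK 293T cells in 2% charcoal-stripped FBS medium were exposed to compounds for 16 hr at 37 C in agonist mode. Beta-lactamase reporter read as 460/530 nm FRET ratio after 2 hr substrate loading.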

[2] = qHTS assay to identify small molecule agonists of the RXR signaling pathway - cell viability counter screen (AID 1159529); also: series mostly up to about 77 µM; nearly all actives have a fitted effect of over 50% in size
How it was run: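 RXR-alpha-UAS-bla HEK 293T cells in medium with 2% charcoal-stripped FBS were pre-incubated 5 hr, then compound-treated 16 hr at 37 C. Viability was read by CellTiter-Glo luminescence in the same wells as the beta-lactamase assay, with tetraoctyl ammonium bromide as positive control.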

[3] = qHTS assay to identify small molecule antagonists of the retinoid acid receptor (RAR) signaling pathway - cell viability counter screen (AID 1159551); also: nearly all actives have a fitted effect of over 35% in size
How it was run: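 Cytotoxicity counter screen in C3RL4 cells: 6 h compound exposure with 1 uM retinol (final), viability from cellular ATP by luminescence.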

[4] = qHTS assay to identify small molecule antagonists of the retinoic acid receptor (RAR) signaling pathway (AID 1159552; also: nearly all actives have a fitted effect of over 50% in size; also: potency is read from the fitted curve at half-maximal effect)
How it was run: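 Retinol signaling pathway inhibitors screened in C3RL4 RARE-luciferase reporter cells seeded overnight at 37 C, then compounds added with 1 uM (final) retinol as pathway substrate. After 6 hr at 37 C, luciferase luminescence read after 30 min at room temperature.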

[5] = qHTS assay to identify small molecule agonists of the retinoic acid receptor (RAR) signaling pathway (AID 1159553)
How it was run: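 Agonist activity was scored in C3RL4 cells bearing a retinoic acid response element luciferase construct. Cells were treated with compounds for 6 hr at 37 C, and luciferase signal was measured as luminescence.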

[6] = qHTS assay to identify small molecule antagonists of the estrogen related receptor (ERR) signaling pathway from Tox21 library - cell viability counter screen (AID 1224834); also: nearly all actives have a fitted effect of over 30% in size
How it was run: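 Cytotoxicity of test substances is gauged in the same ERR cells used for the antagonist screen, after 17.5 h of compound treatment at 37 C, by CellTiter-Fluor fluorescence measured after 30 min.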

[7] = molecular target: Luciferin 4-monooxygenase (Photinus pyralis) (UniProt P08659); experiment: qHTS assay to identify small molecule inhibitors of firefly luciferase (AID 1224835); also: nearly all actives have a fitted effect of over 25% in size; also: potency is read from the fitted curve at half-maximal effect
Luciferin 4-monooxygenase (Photinus pyralis), sequence (P08659 whole entry, looked up): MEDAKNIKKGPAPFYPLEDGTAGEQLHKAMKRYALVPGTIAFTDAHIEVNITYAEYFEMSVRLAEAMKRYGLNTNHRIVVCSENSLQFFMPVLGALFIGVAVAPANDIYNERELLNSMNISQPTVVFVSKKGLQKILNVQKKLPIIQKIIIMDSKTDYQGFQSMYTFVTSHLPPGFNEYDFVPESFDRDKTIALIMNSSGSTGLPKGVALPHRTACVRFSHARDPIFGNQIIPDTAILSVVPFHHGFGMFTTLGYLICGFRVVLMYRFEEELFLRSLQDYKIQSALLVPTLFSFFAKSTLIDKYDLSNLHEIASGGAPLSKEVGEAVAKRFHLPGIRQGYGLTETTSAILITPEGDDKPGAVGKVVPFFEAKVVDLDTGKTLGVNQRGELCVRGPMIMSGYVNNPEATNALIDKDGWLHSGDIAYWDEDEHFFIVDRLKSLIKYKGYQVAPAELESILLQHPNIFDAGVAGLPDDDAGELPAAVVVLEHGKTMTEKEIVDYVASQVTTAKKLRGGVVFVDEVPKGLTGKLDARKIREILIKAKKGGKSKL
How it was run: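 Quantitative HTS format; KM concentrations of both substrates. Purified P. pyralis FLuc activity quantified from luminescence images.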

[8] = qHTS assay to identify small molecule agonists of the constitutive androstane receptor (CAR) signaling pathway - cell viability counter screen (AID 1224836); also: series mostly up to about 92 µM; nearly all actives have a fitted effect of over 45% in size
How it was run: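 HepG2 cells stably carrying hCAR and a CYP2B6-2.2kb reporter; 15-concentration compounds plus PK11195 (final 0.75 uM), 23 hr at 37 C/5% CO2. Viability read by CellTiter-Fluor fluorescence.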

[9] = qHTS assay to identify small molecule antagonists of the constitutive androstane receptor (CAR) signaling pathway - cell viability counter screen (AID 1224837); also: series mostly up to about 92 µM; nearly all actives have a fitted effect of over 45% in size
How it was run: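 Multiplexed cytotoxicity read-out for the CAR antagonist screen: double-stable HepG2-CYP2B6-hCAR cells co-treated with 50 nM CITCO (final) and compound over 15 concentrations, incubated 23 hr, then assessed by CellTiter-Fluor fluorescence.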

[10] = molecular target: Nuclear receptor subfamily 1 group I member 3 (Homo sapiens) (UniProt Q14994); experiment: qHTS assay to identify small molecule antagonists of the constitutive androstane receptor (CAR) signaling pathway (AID 1224838); also: nearly all actives have a fitted effect of over 40% in size
Nuclear receptor subfamily 1 group I member 3 (Homo sapiens), sequence (Q14994 whole entry, looked up): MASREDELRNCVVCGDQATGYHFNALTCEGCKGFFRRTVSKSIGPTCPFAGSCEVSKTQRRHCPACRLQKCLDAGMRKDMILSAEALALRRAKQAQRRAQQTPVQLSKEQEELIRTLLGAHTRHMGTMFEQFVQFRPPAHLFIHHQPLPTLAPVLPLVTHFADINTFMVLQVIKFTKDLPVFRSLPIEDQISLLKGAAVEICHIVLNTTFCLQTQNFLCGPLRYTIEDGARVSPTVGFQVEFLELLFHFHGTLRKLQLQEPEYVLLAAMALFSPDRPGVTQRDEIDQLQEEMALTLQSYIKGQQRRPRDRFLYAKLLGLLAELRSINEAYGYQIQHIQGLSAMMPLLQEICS
How it was run: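 Compounds were titrated across 15 concentrations onto HepG2 cells double-stably expressing hCAR and a CYP2B6-2.2kb reporter, together with 50 nM CITCO (final). After 24 h at 37 C, luciferase activity was measured by luminescence.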

[11] = qHTS assay to identify small molecule antagonists of the estrogen related receptor signaling pathway with the pleiotropic PPARgamma coactivator (PGC) from Tox21 10K library - cell viability counter screen (AID 1224840; active = well fitted cell-killing curve with a large enough effect in the repeat runs, not every such curve was filed as active; also: nearly all actives have a fitted effect of over 40% in size)
How it was run: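 Step one, plate 2,000 PGC/ERR cells per well; step two, incubate 6 h at 37 C/5% CO2; step three, pin-transfer compounds; step four, incubate 17.5 h; step five, add CellTiter-Fluor and read fluorescence after 30 min.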

[12] = molecular target: Nuclear receptor subfamily 1 group I member 3 (Homo sapiens) (UniProt Q14994); experiment: qHTS assay to identify small molecule agonists of the constitutive androstane receptor (CAR) signaling pathway (AID 1224839); also: nearly all actives have a fitted effect of over 15% in size; also: potency is read from the fitted curve at half-maximal effect
How it was run: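 HepG2 cells stably co-transfected with hCAR and a CYP2B6-2.2kb luciferase reporter; compounds at 15 concentrations with 0.75 uM PK11195 present. After 24 hr at 37 C, luciferase read by ONE-Glo luminescence.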

[13] = qHTS assay to identify small molecule antagonists of the estrogen related receptor signaling pathway with the pleiotropic PPARgamma coactivator (PGC) from Tox21 10K library (AID 1224841; call rule not given here; also: actives are mostly falling curves and most rising ones were filed inactive; nearly all actives have a fitted effect of over 50% in size; also: potency is read from the fitted curve at half-maximal effect)
How it was run: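 Antagonism in this quantitative HTS is taken from loss of luciferase signal in PGC/ERR cells. Cells (2,000/well) are treated with compounds in DMSO after a 6 h settling period and read by One-Glo luminescence after 18 h.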

[14] = qHTS assay to identify small molecule agonists of the estrogen related receptor signaling pathway with the pleiotropic PPARgamma coactivator (PGC) from Tox21 10K library (AID 1224842); also: nearly all actives have a fitted effect of over 15% in size; also: potency is read from the fitted curve at half-maximal effect
How it was run: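 PGC/ERR reporter cells (NTP line) were seeded 2,000 per well, rested 6 h at 37 C/5% CO2, then pin-dosed with compounds in DMSO for 18 h at 37 C; luciferase read by One-Glo luminescence after 30 min at room temperature.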

[15] = qHTS assay to identify small molecule antagonists of the estrogen related receptor (ERR) signaling pathway - cell viability counter screen (AID 1224818);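 also: series mostly up to about 46 µM; viability measured after 17.5 h of compound exposure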
How it was run: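 Cells carrying the ERR pathway reporter were seeded and incubated for 6 hours before compound addition. After a 17.5-hour exposure at 37 C, live-cell protease activity was measured by CellTiter-Fluor fluorescence following 30 minutes of incubation.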

[16] = qHTS assay to identify small molecule antagonists of the estrogen related receptor (ERR) signaling pathway (AID 1224819;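 also: luminescence from an ERR-driven luciferase reporter measured with One-Glo reagent; series mostly up to about 46 µM; nearly all actives have a fitted effect of over 50% in size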)
How it was run: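 Compounds dissolved in DMSO were pin-transferred onto ERR cells that had been plated 6 h earlier, and cells were then incubated 18 h at 37 C; signal was luciferase luminescence via One-Glo.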

[17] = qHTS assay to identify small molecule agonists of the estrogen related receptor (ERR) signaling pathway (AID 1224820)
How it was run: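 Quantitative HTS of the LOPAC library used NTP ERR reporter cells treated 18 h at 37 C. Signal is luminescence after One-Glo addition and a 30 min room-temperature incubation.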

[18] = tested on: estrogen-related receptor alpha (ERRalpha) with PGC-1alpha coactivator, human; experiment: qHTS assay to identify small molecule antagonists of the estrogen related receptor signaling pathway with the pleiotropic PPARgamma coactivator (PGC) (AID 1224821; calls by dose curve)
How it was run: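 Quantitative HTS for antagonism: PGC/ERR cells received compounds after 6 h attachment and were incubated 18 h at 37 C, with luminescence (One-Glo) as the endpoint.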

[19] = qHTS assay to identify small molecule antagonists of the estrogen related receptor signaling pathway with the pleiotropic PPARgamma coactivator (PGC) cell viability counter screen (AID 1224822;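 also: series mostly up to about 46 µM; viability read after 17.5 h compound exposure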)
How it was run: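 Seed PGC/ERR cells (2,000/well); incubate 6 h at 37 C/5% CO2; pin-transfer compounds in DMSO; incubate 17.5 h at 37 C; add CellTiter-Fluor; after 30 min read fluorescence.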

[20] = qHTS assay to identify small molecule agonists of the estrogen related receptor signaling pathway with the pleiotropic PPARgamma coactivator (PGC) (AID 1224823)
How it was run: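 Cell-based luciferase assay in the NTP-supplied PGC/ERR line, 2,000 cells/well; 18 h compound exposure at 37 C, luminescence after One-Glo.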

SMILES	Potency [1]	Potency [2]	Potency [3]	Potency [4]	Potency [5]	Potency [6]	Potency [7]	Potency [8]	Potency [9]	Potency [10]	Potency [11]	Potency [12]	Potency [13]	Potency [14]	outcome [15]	outcome [16]	outcome [17]	Potency [18]	Potency [19]	outcome [20]
COC(=O)C(Cl)C(=O)OC	inactive	inactive	inactive	inactive	inactive	inactive	inactive	inactive	inactive	inactive	inactive									
CC(C)O.CC(C)O.OCCN(CCO)CCO.OCCN(CCO)CCO.[Ti]	inactive	inactive	inactive	inactive	inactive	inactive	inactive	inactive	inactive	inactive	inactive									
Nc1nc(N)nc(N)n1	inactive	inactive	inactive	inactive	inactive	inactive	inactive	inactive	inactive	inactive	inactive	inactive								
CCCCN=C=O	inactive	inactive	inactive	inactive	inactive	inactive	inactive	inactive	inactive		inactive		inactive	inactive						
CC(Cl)Cl	inactive	inactive	inactive	inactive	inactive	inactive	inactive	inactive	inactive	inactive	inactive		inactive	inactive						
O=C(CBr)OCc1ccccc1	inactive	inactive	inactive	inactive	inactive	inactive	inactive	inactive	inactive	inactive	inactive	inactive								
COP(=S)(OC)Oc1cc(Cl)c(I)cc1Cl	inactive	inactive	inactive	inactive	inactive	inactive	79.6 µM (active)	inactive	inactive	inactive	inactive	54.5 µM (active)								
O=NN1CCNCC1	inactive	inactive	inactive	inactive	inactive	inactive	inactive	inactive	inactive	inactive	inactive	inactive								
Cn1cc[n+](C)c1 (tested in a mixture with another compound)	inactive	inactive	inactive	inactive		inactive	inactive	inactive	inactive	inactive	inactive	inactive								
C=C(C#N)CCC#N	inactive	inactive	inactive	inactive	inactive	inactive	inactive	inactive		inactive	inactive	inactive	inactive	inactive						
O=C(O)c1ccccc1C(=O)Nc1cccc2ccccc12	inactive	inactive	inactive	inactive		inactive	inactive	inactive	inactive	inactive	inactive	30.6 µM (active)								
COc1cc(CC(C)N)cc2c1OCO2 (configuration not stated)	inactive	inactive	inactive	inactive	inactive	inactive	inactive	inactive		inactive	inactive	inactive	inactive	inactive						
Cn1sc(Cl)cc1=O	inactive	inactive	inactive	inactive	inactive	inactive	inactive	inactive	inactive	inactive	inactive	inactive	inactive	inactive						
O=C(O)C(F)(F)C(F)(F)C(F)(F)C(F)(F)C(F)(F)C(F)(F)C(F)(F)C(F)(F)C(F)(F)C(F)(F)F	11.6 µM (active)	inactive	inactive	inactive	inactive	inactive	inactive	inactive	inactive	inactive	inactive		inactive	57.9 µM (active)						
CC(=O)NC1CCSC1=O (configuration not stated)	inactive	inactive	inactive	inactive	inactive	inactive	inactive	inactive	inactive		inactive		inactive	inactive						
COC(N)=O	inactive	inactive	inactive	inactive	inactive	inactive	inactive	inactive	inactive	inactive	inactive	inactive								
O=S(=O)(O)C(F)(F)C(F)(F)C(F)(F)C(F)(F)F	6.54 µM (active)	inactive	inactive	18.3 µM (active)	inactive	inactive	inactive	inactive			inactive			inactive	inactive	inactive	inactive	inactive	inactive	inactive
CCOP(=O)(OCC)Oc1ccc([N+](=O)[O-])cc1	inactive	inactive	inactive	inactive	inactive	inactive	inactive	inactive		inactive	inactive	inactive	19.6 µM (active) and 5.45 µM (active)	inactive						
C[N+](C)(C)CCCl	inactive	inactive	inactive	inactive	inactive	inactive	inactive	inactive	inactive		inactive		inactive	inactive						
Clc1cccc(SC2CCNCC2)n1	inactive	inactive	inactive	inactive	inactive	inactive	inactive	inactive	inactive		inactive		inactive	inactive						
